# In all, about 69,000 compounds went through this assay and about 8,600 (12%) showed an effect of 50% or more. This is one part of a sample in which strong results are shown more often than they occur.
# Test system: Plasmodium berghei
# Assay: Screen against P. berghei liver stage (PbLuc), transformed with Luciferase, at 10uM
# Assay type: functional, HepG2
# Conditions: tested at 10 uM
row,Compound,INHIBITION [%]
1,CC(C)C(C(=O)N1CCN(Cc2ccccn2)CC1)n1cncn1 (stereo unspecified),-24.5
2,O=c1[nH][nH]cc1-c1ccnc(NCCCN2CCOCC2)n1,39.7
3,Cc1ccccc1-n1c(O)cc(C)c(C#N)c1=O,3.84
4,CCc1nc(N2CCC3(CCC(=O)N(CCCO)C3)CC2)no1,35.6
5,O=C(c1ccco1)N1C[C@H]2CCCN(CC3CC3)[C@H]2C1,25.5
6,COc1ccc(-c2ccnc3nc(N4CCCCC4)[nH]c(=O)c23)cc1,30.8
7,Cc1cccc(NC(=O)N2CCC3(CC(=O)N(c4ccsc4)C3)C2)c1 (stereo unspecified),12.4
8,NCC1Cc2cccc(-c3nccc(N4CCC(O)CC4)n3)c2O1 (stereo unspecified),92.1
9,CC1CN(CC(=O)NCCc2ccccc2)CCN1c1nccs1 (stereo unspecified),33.7
10,CCOc1cc(C(=O)N2CCN(CC)CC2)cc2occc12,9.32
11,CC(=O)c1c(C)nn(CC(=O)N2CCCC2c2ccc(C(N)=O)s2)c1C (stereo unspecified),65.7
12,O=C(Nc1ccccc1)c1cc2n(n1)CCCN(C(=O)N1CCCC1)C2,35
13,Fc1cccc(N2CCCC3(CN(Cc4cccnc4)CCO3)C2)c1 (stereo unspecified),71.9
14,CC(=O)c1cnc(N(C)Cc2cnc3ccccc3n2)nc1C,62.7
15,CC(C)OC[C@H]1CCC[C@]12CN(S(=O)(=O)c1cn(C)cn1)CCO2,1.7
16,C1CC(CO[C@@H]2CC[C@H]3[C@H]2OCCN3CC2CC2)CCO1,-11.6
17,O=C(NCc1ccoc1)Nc1cc(C(F)(F)F)c[nH]c1=O,-45.5
18,Cc1nnc(N2C[C@H](Oc3ccccn3)[C@H]3OCCC[C@H]32)s1,-10.3
19,Cc1ncoc1C(=O)N1CC[C@@]2(C[C@H](NS(C)(=O)=O)CCO2)C1,35.7
20,Cc1csc(N2CCN(CC(=O)N3CCCC3)CC2C)n1 (stereo unspecified),32.25
21,CCc1nc(C(=O)N2CCN(CC)CC2)nn1-c1ccccc1Cl,4.52
22,Cc1ccc(C(=O)N2CCCN(Cc3cccs3)CC2)c(=O)[nH]1,17.68

row,Compound,INHIBITION [%]
1,Cc1ccc(NC2CCN(C(=O)c3ccoc3C)CC2)nn1,28.95
2,O=S(=O)(NCc1ccccc1)Nc1ccc(-n2ccnc2)cc1,44.8
3,CCc1oc(C(=O)N(C)Cc2nonc2C)cc1CN(CC)CC,35.7
4,COc1cccc([C@H]2CN(C(=O)c3nnc4n3CCCC4)C[C@@H]2N)c1,58.1
5,Cc1ccc(N2CCC3(CCN(C(=O)N(C)C)CC3)CC2)nn1,35.4
6,CN(CCCOc1ccccc1Cl)C(=O)CN1C[C@H]2CC[C@@H](CC1=O)N2,17
7,C[C@]1(O)CN(Cc2cscn2)CC[C@@H]1Oc1cccc(F)c1,38.2
8,Cc1cnn(CC2CCCN2CCCS(=O)(=O)N(C)C)c1 (stereo unspecified),2.97
9,O=C(NC1CCN(c2ncccc2F)C1)c1cccc(-n2ccnn2)c1 (stereo unspecified),-20.8
10,Cc1ncsc1CCNC(=O)Cn1nc(C)n(Cc2ccccc2)c1=O,-171
11,CC(=O)Nc1ccc(Cl)c(C(=O)N(C)C(C)c2ccon2)c1 (stereo unspecified),18.3
12,CCn1c(C)cc(C(=O)N2C[C@@H](C(=O)O)[C@H](c3ccccc3C)C2)c1C,0.33
13,CNc1cccc(C2CCN(C(=O)c3cccnc3)CC2)n1,-9.27
14,Cc1nc(C)n(CC2CCCN2c2ncnc3c2CCC3)n1 (stereo unspecified),26.9
15,Cn1cc(CNCC2Cn3nnc(-c4ccccc4)c3CO2)cn1 (stereo unspecified),62
16,C=C(C)CN1CCCC(CNS(C)(=O)=O)C1 (stereo unspecified),12
17,CC1CCN(c2ccc(C(=O)N3CCCC3c3ccc[nH]3)cn2)CC1 (stereo unspecified),27
18,CN(C)C(=O)CCNC(=O)NCc1ccc(Br)cc1Cl,47.6
19,CC(C)c1nc(C2CCCN2CCNS(C)(=O)=O)no1 (stereo unspecified),23.8
20,COc1ccc2nc(CNC(=O)c3cc(C(C)C)no3)[nH]c2c1,73.4
21,COc1ccc(CCNC(=O)CN2CCCC2c2noc(C)n2)cc1 (stereo unspecified),-3.2
22,O=C(c1ccc(-c2ccsc2)nc1)N1CCCN(C2CCCCC2)CC1,14.4

row,Compound,INHIBITION [%]
1,Cn1ccnc1C(=O)N[C@@H]1CN(Cc2ccoc2)[C@@H]2CCCO[C@@H]21,29.4
2,CCN(c1ccc(C(=O)NCCCN2CCOCC2)cc1)S(=O)(=O)CC,-0.79
3,CCc1nnc(CN2CCC(N3CCN(CC)C3=O)CC2)o1,-27.8
4,Cc1ncsc1C(=O)N(C)Cc1ccccc1,-15.75
5,CC(C)N(C)Cc1cnc2n1CCN(C(=O)Cc1ccccn1)C2,24.3
6,O=C(c1cncc2ccccc12)N1CCC[C@@H]1CO,-10.6
7,COCCN1CCC(C(=O)N(C)Cc2c[nH]c3ccc(C)cc23)C1 (stereo unspecified),39.9
8,Cc1cccc(C(=O)N2CCN(CCOC(C)C)CC2)n1,-49.3
9,CCc1c(C(=O)N2CCNC(=O)C2)cnn1C(C)(C)C,3.73
10,CO[C@H]1CC[C@H]2[C@H]1OCCN2Cc1ccc(F)cc1,-40.9
11,Cn1ncc2c(=O)[nH]c(CN(Cc3ccco3)C3CC3)nc21,47
12,CCCn1nnnc1CN1Cc2ccccc2CC1c1nnc(C)o1 (stereo unspecified),-25.6
13,COc1ccc(C(CNC(=O)Nc2cc(C)nn2C)N(C)C)cc1 (stereo unspecified),9.383
14,COCCCNC(=O)c1nnsc1-c1ccccc1,-6.42
15,CNC(=O)C1CCN(CC(=O)Nc2cc(C(C)C)no2)CC1,53
16,O=C(C1CCC1)N1CCC(C(=O)N2CCC(c3ccc(F)cc3)C2)CC1 (stereo unspecified),62.8
17,COC(=O)NCC(=O)N1CCCC1c1nc(-c2ccccc2F)c[nH]1 (stereo unspecified),60.3
18,Cc1nc(CN2CCOC(Cn3cncn3)C2)nc2ccccc12 (stereo unspecified),21.1
19,Cc1cc(C(=O)NCc2cccnc2N2CCCC(O)C2)[nH]n1 (stereo unspecified),34.5
20,COCCNCc1cc2cc(C)cc(C)c2[nH]c1=O,14.6
21,CCCN(C(=O)c1cccnc1)c1nc2c(s1)CCc1c-2cnn1C,78.2
22,Cc1ccc(CN2CCC[C@]3(C(=O)O)CN(CC4CC4)C[C@@H]3C2)s1,-27.6

# From ChEMBL document CHEMBL4513216, “Probing the Open Global Health Chemical Diversity Library for Multistage-Active Starting Points for Next-Generation Antimalarials” (ACS Infect Dis, 2020)
